From PubChem BioAssay (NCI)
About 83,000 compounds went through this panel and 20% of them were active in at least one assay; those are over-represented in the sample as a whole.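 96-well plates, one dose, 48 hours. Percent growth reported; active if below 10.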 Calls of active or inactive are those of the source.

tested on: CCRF-CEM leukemia; test: NCI-60 one-dose screen, 48 h (100 = growth as untreated, 0 = no growth, -100 = all killed); conditions: 10 µM unless noted
Experimental: Growth inhibition of the CCRF-CEM human tumor cell line is measured as a screen for anti-cancer activity. Cells are grown in 96 well plates and exposed to the test compound for 48 hours. Compounds are tested at a single concentration, which is 10^-5 M for most compounds. The reported endpoint is percent growth (GI% or GIPRCNT), where numbers from 0 - 100% represent growth inhibition, and numbers from -100% - 0 represent cell death. For example, a value of 40 represents 60% growth inhibition. A value of 0 means no net growth occurred over the course of the experiment. A value of -40 indicates 40% of cells at the beginning of the experiment died by the end of the experiment. A value of -100 means all cells are dead at the end of the experiment.
NCI-60 Human Tumor Cell Lines Screen was performed using the standard one-dose NCI protocol, which is described in more detail at https://dtp.cancer.gov/discovery_development/nci-60/default.htm.
Compounds with GIPRCNT values below 10 were considered active. Activity score was based on GIPRCNT using the following formula: […]
Score is 0 for GIPRCNT values of 100 or above, 50 for GIPRCNT values of 0, and 100 for GIPRCNT values of -100.

| Structure (SMILES) | growth |
| --- | --- |
| COc1ccc(C2NN=C3c4ccccc4CCC32)cc1 (stereo not given) | 13.4% (inactive) |
| O=C(Oc1ccccc1[N+](=O)[O-])C1CCCN1C(=O)OCc1ccccc1 (stereo not given) | 99.1% (inactive) |
| C/C(=C\c1ccc(OCC(=O)O)c(Cl)c1Cl)[N+](=O)[O-] | 102% (inactive) |
| C=C[C@@H]1C[C@@H]2Cc3ccccc3N1O2 | -50% (active) |
| S=C(S)NCCc1c[nH]c2ccccc12 | 81.5% (inactive) |
| O=C(/C=C\c1cccc([N+](=O)[O-])c1)/C=C/c1cccc([N+](=O)[O-])c1 | 74.4% (inactive) |
| O=C(O)c1cn(C2CC2)c2cc(N3CCN(C(=O)/C=C/c4ccc(Cl)cc4)CC3)c(F)cc2c1=O | 64.8% (inactive) |
| FC(F)(F)c1ccccc1-c1cn2c(ccc3ccccc32)n1 | 78.6% (inactive) |
| CN(C)CCCC(C#N)c1ccccc1 (stereo not given) | 105% (inactive) |
| COc1ccc(N=Cc2c(O)ccc3c2oc2cc(Cl)c(O)c(Cl)c23)cc1 | 77.9% (inactive) |
| C=C1C(=O)O[C@H]2[C@H]1CC/C(Cn1cc(CNC(=O)c3cc4ccccc4[nH]3)nn1)=C\CC[C@@]1(C)O[C@@H]21 | -18.8% (active) |
| Cn1ncc2c(Sc3ccc(Cl)cc3)ncnc21 | 95.3% (inactive) |
| O=C(CSc1nc2ccccc2[nH]1)c1ccc(N2CCOCC2)cc1 | 103% (inactive) |
| CCN(CC)CCOc1ccc(Cl)c(C)c1 | 98.4% (inactive) |
| COc1cc(NCCCCCN)c2ncccc2c1 | -24% (active) |
| COc1cccc(CC(C)=C(c2ccc(OCCN(C)C)cc2)c2ccc(OCCN(C)C)cc2)c1 | -19.5% (active) |
| CC12CCCC(CC(=O)c3[nH]c4ccccc4c31)C2 (stereo not given) | 16.6% (inactive) |
| CC(=O)Nc1ccc(/C=C/C(=O)c2ccccc2)cc1 | 31% (inactive) |
| CC12CCC3C4(C)COC(c5ccco5)OC4CCC3(C)C1CC(C1=CCOC1=O)O2 (stereo not given) | 101% (inactive) |
| COc1ccc(/C=C/c2c(C(C)=O)c(C)nc3ccccc23)cc1 | 77.7% (inactive) |

| Structure (SMILES) | growth |
| --- | --- |
| O=S(=O)(NCCCNc1nccc(-n2ccc3cccnc32)n1)c1ccc(Br)cc1 | 102% (inactive) |
| CC1=C(C#N)C(=O)NC(C)C1 (stereo not given) | 102% (inactive) |
| Cc1ccc(S(=O)(=O)NCCNc2cc(-c3cn(C(C)(C)C)nc3-c3cccc(O)c3)ccn2)cc1 | 60.7% (inactive) |
| COc1ccncc1S(=O)(=O)NC(=O)Nc1ccc(Cl)c(Cl)c1 | 81.7% (inactive) |
| O=C(C1=Cc2cc3ccccc3n2Cc2cnnn21)c1ccccc1 | 53% (inactive) |
| C=C1CC2(OC1=O)C(=O)N(CCCN1C(=O)C3(CC(=C)C(=O)O3)c3ccccc31)c1ccccc12 (stereo not given) | -13.8% (active) |
| O=c1[nH]c(Nc2ccc(S(=O)(=O)O)cc2)nc2nc(Nc3ccc(NC(=S)Nc4ccccc4)cc3)nc(-c3ccc(O)cc3O)c12 | 94.5% (inactive) |
| NC1=NC(SCc2ccccc2CCl)c2ncn(Cc3ccccc3CCl)c2N1 (stereo not given) | 7.36% (active) |
| FC(F)(F)c1cccc(-c2cn3c(ccc4ccccc43)n2)c1 | 105% (inactive) |
| O=C(Nc1cccc(-n2cc(-c3ccncc3)c(-c3ccc(Cl)c(O)c3)n2)c1)c1ccccc1 | 67.5% (inactive) |
| COc1ccc(/C=C2\Oc3cc(OCCCN4CCCC4)ccc3C2=O)cc1 | 52.3% (inactive) |
| COc1ccc(CCNC2=CC(=O)CCC2)cc1OC | 102% (inactive) |
| COc1ccc2c(c1)[nH]c(=O)c1c3cc(C)c(C)cc3cn21 | -68.1% (active) |
| CCCCN(CCCC)C(=N)c1ccnc2ccccc12 | 8.24% (active) |
| COc1ccc(OC)c(C2OC(c3ccc4ccccc4c3O)=NN2C(C)=O)c1 (stereo not given) | 69.2% (inactive) |
| CN1C=CN(Cc2ccc(-c3ccccn3)nc2)[CH-]1.CN1C=CN(Cc2ccc(-c3ccccn3)nc2)[CH-]1.[Au+3] | 6.2% (active) |
| CCN(CC)CCCC(C)Nc1c2ccc(Cl)cc2nc2cc(OC)c(OC)cc12 (stereo not given) | 15.5% (inactive) |
| Nc1nc(=O)c2ccccc2s1 | 92.2% (inactive) |
| C/C=C/C1=CN2C(=O)c3cc(OC4OC(C)C(NC)C(C)(O)C4O)c(C)cc3N=C[C@@H]2C1 (stereo not given in full) | 0.51% (active) |
| N#Cc1c(-c2ccccc2)nc(SCC(=O)N2CCN(c3ccccc3)CC2)[nH]c1=O | 100% (inactive) |
